# Test results as given in PubChem BioAssay (Tox21).
# Several values for one entry are separate records, joined by “and”; a condition that tells them apart may be missing. Equal values may be shown once. Inconclusive results are not listed. Where a call stands in place of a potency, no number is given. Activity calls are given as the source filed them. Unless noted, the call rests on the fitted dose curve; in most records, active means well fitted curve in the direction sought with a large enough effect in the repeat runs; inconclusive means weak or mixed curves; inactive means no such curve, though single readings can be large; an effect the other way counts as inactive or inconclusive.
# Columns and labels:
# [1] = qHTS assay to identify small molecule antagonists of the glucocorticoid receptor (GR) signaling pathway - cell viability counter screen (AID 720693); further: nearly all actives have a fitted effect of over 55% in size
# [2] = qHTS assay for identifying genotoxic compounds that show differential cytotoxicity against isogenic chicken DT40 cell lines with known DNA damage response pathways - wild type cell line (AID 743012); further: nearly all actives have a fitted effect of over 60% in size; further: potency means the concentration at half of the fitted maximal effect
# In short: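 Luminescent ATP viability signal (CellTiter-Glo, 30 min RT) recorded after wild type DT40 cells were incubated with compounds for 40 h at 37 C/5% CO2.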
# [3] = qHTS assay for identifying genotoxic compounds that show differential cytotoxicity against isogenic chicken DT40 cell lines with known DNA damage response pathways - Rad54/Ku70 mutant cell line (AID 743015); further: nearly all actives have a fitted effect of over 60% in size; further: potency means the concentration at half of the fitted maximal effect
# [4] = qHTS assay to identify small molecule antagonists of the androgen receptor (AR) signaling pathway - cell viability counter screen (AID 743033; further: nearly all actives have a fitted effect of over 45% in size)
# [5] = qHTS assay to identify small molecule antagonists of the androgen receptor (AR) signaling pathway using the MDA cell line - cell viability counter screen (AID 743041; further: nearly all actives have a fitted effect of over 45% in size)
# In short: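 Cytotoxicity counter screen: MDA-kb2 AR-luc cells, compound + R1881, 16 h, 37C, 0% CO2; CellTiter-Fluor added at 15.5 h, fluorescence read after 30 min.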
# [6] = qHTS assay to identify small molecule antagonists of the thyroid receptor (TR) signaling pathway (AID 743065); further: nearly all actives have a fitted effect of over 55% in size; further: potency means the concentration at half of the fitted maximal effect
# In short: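 GH3.TRE-Luc rat pituitary cells (two TREs driving luciferase) were dosed with compound, then stimulated with 1 nM T3 (final) for 23.5 h at 37 C. ONE-Glo luminescence was the read-out, with CellTiter-Fluor fluorescence as the cytotoxicity counter-screen.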
# [7] = system: thyroid hormone receptor (rat, GH3 cells); experiment: qHTS assay to identify small molecule agonists of the thyroid receptor (TR) signaling pathway (AID 743066; calls by dose curve)
# [8] = biological target: Estrogen receptor (Homo sapiens) (UniProt P03372); experiment: qHTS assay to identify small molecule antagonists of the estrogen receptor alpha (ER-alpha) signaling pathway (AID 743069; active means well fitted curve in the direction sought with a large enough effect in the signal ratio in the repeat runs, not every such curve was filed as active; the % refers to the signal ratio)
# Estrogen receptor (Homo sapiens), sequence (P03372 whole entry, looked up): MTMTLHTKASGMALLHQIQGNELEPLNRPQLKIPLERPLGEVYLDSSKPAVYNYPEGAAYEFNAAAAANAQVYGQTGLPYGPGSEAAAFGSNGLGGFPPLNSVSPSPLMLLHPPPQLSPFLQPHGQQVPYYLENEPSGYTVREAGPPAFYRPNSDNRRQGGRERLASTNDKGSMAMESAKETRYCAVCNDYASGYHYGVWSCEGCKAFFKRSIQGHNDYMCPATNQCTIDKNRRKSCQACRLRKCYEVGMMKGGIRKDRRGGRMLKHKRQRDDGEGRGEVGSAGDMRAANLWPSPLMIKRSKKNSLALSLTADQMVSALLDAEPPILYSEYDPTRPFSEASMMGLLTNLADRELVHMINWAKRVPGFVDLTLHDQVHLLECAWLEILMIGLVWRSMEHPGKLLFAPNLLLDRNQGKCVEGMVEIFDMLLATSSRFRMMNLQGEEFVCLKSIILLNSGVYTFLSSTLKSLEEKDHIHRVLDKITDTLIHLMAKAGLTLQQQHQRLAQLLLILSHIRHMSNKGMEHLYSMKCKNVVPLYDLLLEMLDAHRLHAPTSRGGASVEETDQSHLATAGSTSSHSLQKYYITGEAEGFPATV
# In short: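 Beta-lactamase FRET fluorescence is read after 2 hr at room temperature with LiveBLAzer B/G substrate. Before that, ER-alpha-bla HEK293 cells sit 4 hr after plating, then receive compound plus 17beta-estradiol and incubate 18 hr at 37C.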
# [9] = qHTS assay to identify small molecule antagonists of the estrogen receptor alpha (ER-alpha) signaling pathway - cell viability counter screen (AID 743074; calls by dose curve;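 further: HEK293 cells carrying ER-alpha-UAS-bla reporter stimulated with 17beta-estradiol; nearly all actives have a fitted effect of over 45% in size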)
# [10] = biological target: Estrogen receptor (Homo sapiens) (UniProt P03372); experiment: qHTS assay to identify small molecule agonists of the estrogen receptor alpha (ER-alpha) signaling pathway (AID 743075; calls by dose curve;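 further: HEK293 GripTite cells with ER-alpha and UAS-driven beta-lactamase reporter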)
# [11] = biological target: Estrogen receptor (Homo sapiens) (UniProt P03372); experiment: qHTS assay to identify small molecule agonists of the estrogen receptor alpha (ER-alpha) signaling pathway using the BG1 cell line (AID 743079); further: nearly all actives have a fitted effect of over 20% in size
# [12] = qHTS assay to identify small molecule antagonists of the estrogen receptor alpha (ER-alpha) signaling pathway using the BG1 cell line (AID 743080; calls by dose curve;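 further: BG1 cells stimulated with 17beta-estradiol alongside compound; series mostly up to about 70 µM; nearly all actives have a fitted effect of over 25% in size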)
# In short: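 Seeding, 24 h rest, compound transfer from DMSO, 17beta-estradiol addition, 21.5 h incubation, CellTiter-Fluor (30 min, 37 C), then ONE-Glo (30 min, room temperature): this sequence was run on BG1-Luc-4E2 reporter cells.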
# [13] = qHTS assay to identify small molecule antagonists of the estrogen receptor alpha (ER-alpha) signaling pathway using the BG1 cell line - cell viability counter screen (AID 743081);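 further: compound given together with 17beta-estradiol as the ER stimulus; series mostly up to about 70 µM; nearly all actives have a fitted effect of over 45% in size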
# [14] = biological target: Aromatase (Homo sapiens) (UniProt P11511); experiment: qHTS assay to identify aromatase inhibitors (AID 743083); further: series mostly up to about 70 µM; nearly all actives have a fitted effect of over 55% in size
# Aromatase (Homo sapiens), sequence (P11511 whole entry, looked up): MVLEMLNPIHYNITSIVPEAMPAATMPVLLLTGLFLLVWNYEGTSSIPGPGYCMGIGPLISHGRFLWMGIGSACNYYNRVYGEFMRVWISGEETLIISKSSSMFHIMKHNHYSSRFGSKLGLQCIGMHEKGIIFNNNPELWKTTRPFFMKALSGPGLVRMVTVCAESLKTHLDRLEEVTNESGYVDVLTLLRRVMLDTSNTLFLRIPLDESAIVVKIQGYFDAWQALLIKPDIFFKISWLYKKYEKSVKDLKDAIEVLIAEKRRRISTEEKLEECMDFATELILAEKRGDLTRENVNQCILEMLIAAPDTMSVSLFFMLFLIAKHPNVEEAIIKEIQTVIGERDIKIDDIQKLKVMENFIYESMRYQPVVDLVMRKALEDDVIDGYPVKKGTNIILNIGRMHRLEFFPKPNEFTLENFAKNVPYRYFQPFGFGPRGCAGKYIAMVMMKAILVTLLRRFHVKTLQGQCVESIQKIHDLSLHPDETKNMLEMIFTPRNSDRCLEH
# [15] = qHTS assay to identify small molecule antagonists of the thyroid receptor (TR) signaling pathway - cell viability counter screen (AID 743064); further: nearly all actives have a fitted effect of over 50% in size
# In short: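 Plate GH3.TRE-Luc cells; incubate 4 h at 37 °C; add compound, then T3 to 1 nM final; incubate 23.5 h; add CellTiter-Fluor; incubate 30 min at 37 °C, 5% CO2; read fluorescence.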
Compound,Potency [1],Potency [2],Potency [3],outcome [4],outcome [5],Potency [6],Potency [7],Potency [8],outcome [9],outcome [10],Potency [11],outcome [12],outcome [13],Potency [14],Potency [15]
O=[N+]([O-])c1cc([As](=O)(O)O)ccc1O,inactive,inactive,inactive,inactive,inactive,inactive,inactive,inactive,inactive,inactive,inactive,inactive,inactive,inactive,–
ClCCOCCCl,inactive,inactive,inactive,inactive,inactive,inactive,inactive,–,inactive,–,–,–,inactive,inactive,inactive
CNC(=O)Oc1cccc2ccccc12,inactive,–,inactive,inactive,inactive,inactive,inactive,inactive,inactive,inactive,inactive,inactive,inactive,inactive,–
O=P1(NCCCl)OCCCN1CCCl (centres undefined),inactive,inactive,inactive,inactive,inactive,inactive,inactive,–,inactive,–,–,–,inactive,inactive,inactive
COP(=S)(OC)SCN1C(=O)c2ccccc2C1=O,inactive,48.6 µM (active),inactive,inactive,inactive,inactive,inactive,–,inactive,–,–,–,inactive,inactive,–
O=C(O)CCCc1ccc(N(CCCl)CCCl)cc1,inactive,21.1 µM (active) and 770 nM (active),3.86 µM (active),inactive,inactive,30.8 µM (active) and 27.3 µM (active),inactive,inactive,inactive,inactive,inactive,inactive,inactive,inactive,–
CNc1cnn(-c2cccc(C(F)(F)F)c2)c(=O)c1Cl,inactive,inactive,inactive,inactive,inactive,inactive,inactive,–,inactive,–,–,–,inactive,inactive,inactive
[N-]=[N+]=CC(=O)OC[C@H](N)C(=O)O,inactive,inactive,inactive,inactive,inactive,inactive,inactive,–,inactive,–,–,–,inactive,–,–
FC(F)(F)c1ccc(Cl)cc1,inactive,inactive,inactive,inactive,inactive,inactive,inactive,inactive,inactive,inactive,inactive,inactive,inactive,inactive,–
CCOC(=O)CC(SP(=O)(OC)OC)C(=O)OCC (centres undefined),inactive,inactive,inactive,inactive,inactive,inactive,inactive,–,–,–,–,–,inactive,inactive,–
C=CC(=O)OCC(CC)CCCC (centres undefined),inactive,–,–,inactive,inactive,inactive,inactive,–,inactive,–,–,–,inactive,inactive,–
N#CN=C(N)N,inactive,inactive,inactive,inactive,inactive,inactive,inactive,inactive,inactive,inactive,inactive,inactive,inactive,inactive,–
CCNc1nc(Cl)nc(NC(C)C)n1,inactive,inactive,inactive,inactive,inactive,inactive,inactive,inactive,inactive,inactive,inactive,inactive,inactive,inactive,–
CN(C)NC(=O)CCC(=O)O,inactive,–,–,inactive,inactive,inactive,inactive,–,inactive,–,–,–,inactive,inactive,inactive
CC(=O)/C=C/c1ccccc1,inactive,inactive,inactive,inactive,inactive,–,–,–,inactive,–,–,–,inactive,inactive,–
C=CC#N,inactive,inactive,inactive,inactive,inactive,inactive,inactive,inactive,inactive,inactive,inactive,inactive,inactive,inactive,–
C/C=C/c1ccc2c(c1)OCO2,inactive,inactive,inactive,inactive,inactive,inactive,inactive,–,inactive,–,–,–,inactive,inactive,inactive
